An excerpt weighted towards active compounds, which were near 3.8% of everything screened.
ATXN2 expr inh = inhibitors of ATXN2 expression | Potency, µM (titrated, usually from 57 µM), for inactives: at the highest dose activity change, negative = inhibition, hits mostly inhibitors | HEK-293 ATXN2-luciferase reporter, luminescence, 24 h | AID 1745845 | 360,000 compounds, 0.72% hits; note: % is set by controls: 0 for no effect and ±100 for the full control effect; nearly all actives have a fitted effect of over 55% in size
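ATXN2-luciferase reporter cells (luciferase flanked by upstream and downstream ATXN2 gene portions) were treated 24 h at 37 °C with compounds at up to 57 uM. SteadyGlo luminescence gave expression; GF-AFC fluorescence gave viability.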
HT1080NT lethal = kills 2HG-producing HT-1080-NT fibrosarcoma cells | HT-1080-NT fibrosarcoma viability, CellTiter-Glo ATP luminescence, 48 h | Potency, µM (highest dose often 46.1 µM), for the others: at the top dose activity, negative = less viability, most hits filed as cytotoxic | 360,000 compounds, 1.6% hits;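 note: NT is the 2HG producing partner of a matched IDH1 knockdown line; 0% = DMSO-treated cells and -100% = media-only wells without cells; nearly all actives have a fitted effect of over 55% in size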
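Viability of the 2HG-overproducing fibrosarcoma line after 48 hours of compound exposure at 37 degrees C was determined by luminescence with CellTiter-Glo, and concentration-effect curves were then fitted and categorized.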
HT1080 IDH1KD tx = HT-1080 IDH1 knockdown cell toxicity (counter line) | 360,000 compounds, 2% hits | Potency, µM (highest dose often 46.1 µM), for the others: at the top dose activity, negative = toxicity, actives largely listed as cytotoxic | HT-1080 IDH1 knockdown viability, ATP luminescence, 48 h;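 note: 0% = DMSO wells and -100% = cell-free medium wells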
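IDH1KD HT-1080 cells, 750/well, RPMI + 5% FBS; compound pinned after 2 h settling; 48 h, 37 °C; CellTiter-Glo luminescence; % activity normalised to DMSO and no-cell wells; curves fitted, classed by r2 and efficacy.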
S2 tox = reduces viability in counter-screen for ATXN expression inhibitors; Potency, µM (top dose mostly 56.7 µM), most hits filed as cytotoxic; S2 cells (HEK-293 line with an ATXN2-luciferase reporter) viability, CellTiter-Fluor protease fluorescence, 24 h; 400,000 compounds, 0.49% hits; AID 651635; note: nearly all actives have a fitted effect of over 40% in size
HepG2 tox-1 = counter-screen for TGF-b inhibitors: cytotoxicity in HepG2 cells. HepG2 CAGA-GFP viability, ATP luminescence, 18 h. Potency, µM (titrated, usually from 46.1 µM), for inactives: top-dose activity change, negative = cytotoxicity, hits mostly cytotoxic. 410,000 compounds, 0.76% hits. AID 588856
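CellTiter-Glo luminescence gave cytotoxicity after 18 hours at 37 degrees C. The cells were HepG2 CAGA-GFP in 1% FBS DMEM, stimulated with 500 pg/mL TGF-beta after compound addition. %Activity was normalised to no-cell wells (complete cell-killing) and DMSO (no toxicity), and curves were fitted and classified.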
TGFb inhibitor = inhibitors of TGF-b signaling; HepG2 CAGA-GFP TGF-b/SMAD3 reporter, GFP fluorescence, 18 h; TGF-beta stimulated, 500 pg/mL final; Potency, µM (top dose mostly 46.1 µM), inactives show at the top dose activity, negative = inhibition, actives largely listed as inhibitors; 410,000 compounds, 1.2% hits; note: % is set by controls: 0 for no effect and ±100 for the full control effect; nearly all actives have a fitted effect of over 65% in size
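Per well, imaged GFP fluorescence of HEPG2 CAGA-GFP cells gives the signal; cells get compound, then TGF-beta (500 pg/mL final), 18 h at 37 degrees C; %Activity versus -TGF-beta and +DMSO controls.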
TGFb CAGA inh = TGF-b pathway inhibition, cherry-pick retest; 1,600 compounds, 63% hits; HepG2 CAGA-GFP TGF-b reporter, GFP fluorescence, 18 h; cells stimulated with TGF-beta, 500 pg/mL; shares compounds with TGFb inhibitor; Potency, µM (series often up to 46.1 µM), for inactives: at the highest dose activity, negative = inhibition, hits mostly inhibitors; note: % is set by controls: 0 for no effect and ±100 for the full control effect; nearly all actives have a fitted effect of over 65% in size
HepG2 tox-2 = HepG2 cytotoxicity, TGF-b inhibitor counterscreen | AID 720535 | 1,600 compounds, 27% hits | Potency, µM (doses to about 46.1 µM), without a hit: top-dose activity, negative = cytotoxicity, actives largely listed as inhibitors | shares compounds with TGFb inhibitor | HepG2 CAGA-GFP viability, ATP luminescence, 18 h; cells stimulated with TGF-beta, 500 pg/mL; note: % is set by controls: 0 for no effect and ±100 for the full control effect; nearly all actives have a fitted effect of over 70% in size
TGFb CCL64 inh = TGF-b inhibition, CCL64 orthogonal assay. shares compounds with TGFb inhibitor. CCL64 CAGA-GFP reporter, TGF-b stimulated, GFP fluorescence, 18 h. Potency, µM (series often up to 46.1 µM), for inactives: top-dose activity, negative = inhibition, actives largely listed as inhibitors. 1,600 compounds, 41% hits; note: nearly all actives have a fitted effect of over 65% in size
COP TGFb inh = validation of TGF-b inhibitors in HepG2 COP promoter reporter. shares compounds with TGFb inhibitor. HepG2 COP-GFP TGF-b reporter, GFP fluorescence, 18 h; cells stimulated by added recombinant TGF-beta. Potency, µM (series often up to 46.1 µM), without a hit: top-dose activity, negative = inhibition, usual class: inhibitors. 1,600 compounds, 3% hits; note: nearly all actives have a fitted effect of over 70% in size
Starred values were filed as active, the others as inactive. Calls come from the whole dose curve; as a rule, active = well fitted curve in the direction sought with a large enough effect; inconclusive = small, poorly fitted or top-dose-only effect, or another doubt; inactive = no such curve, though single readings can be large; an effect the other way counts as inactive or inconclusive. Potency is the fitted concentration of half-maximal effect.

Results for COc1ccc2[nH]c3c(c2c1)CCN1C(=O)C(CC(=O)NCCC2=CCCCC2)C[C@H](C(=O)N2CCCCC2)[C@@]31C (stereo not given in full) ?
ATXN2 expr inh: -1%; HT1080NT lethal: 2%; HT1080 IDH1KD tx: 11%; S2 tox: inactive; HepG2 tox-1: -36%; TGFb inhibitor: 7.9µM*; TGFb CAGA inh: inconclusive; HepG2 tox-2: -8%; TGFb CCL64 inh: -13%; COP TGFb inh: 27%

How did O=C(O)Cc1coc2ccc3ccccc3c12 do in these assays?
ATXN2 expr inh: -10%; HT1080NT lethal: -13%; HT1080 IDH1KD tx: -3%; S2 tox: inactive; HepG2 tox-1: -4%; TGFb inhibitor: 0%

What do the screens show for `COc1ccc(/C=N\NC(=O)c2ccccc2[N+](=O)[O-])cc1COc1c(F)c(F)c(F)c(F)c1F`?
ATXN2 expr inh: 0%; HT1080NT lethal: 4%; HT1080 IDH1KD tx: 2%; S2 tox: inactive; HepG2 tox-1: -4%; TGFb inhibitor: 8.9µM*; TGFb CAGA inh: 2.6µM*; HepG2 tox-2: inconclusive; TGFb CCL64 inh: inconclusive; COP TGFb inh: 33%

What do the screens show for `O=C(NC1CCCCC1)C(C1CC1)n1c(=O)c(-c2cc3ccccc3[nH]2)nc2ccccc21` (stereo not given)?
HT1080NT lethal: inconclusive; HT1080 IDH1KD tx: -47%

How did OCCCNc1c2ccccc2nc2ccccc12 do in these assays?
ATXN2 expr inh: inconclusive; HT1080NT lethal: 23µM*; HT1080 IDH1KD tx: 12µM*; S2 tox: inconclusive; HepG2 tox-1: 23%; TGFb inhibitor: 4.5µM*; TGFb CAGA inh: 13µM*; HepG2 tox-2: 13µM*; TGFb CCL64 inh: inconclusive; COP TGFb inh: 25%

What do the screens show for `COc1cc(-c2ccc(C(F)(F)F)cn2)cc2c1OCCN(S(=O)(=O)C[C@]13CC[C@H](CC1=O)C3(C)C)C2`?
S2 tox: inactive

How did CCN(CC)S(=O)(=O)c1cccc(C(=O)N[C@H](C(=O)Nc2nc3ccc(F)cc3s2)C(C)C)c1 do in these assays?
ATXN2 expr inh: inconclusive; HT1080NT lethal: -8%; HT1080 IDH1KD tx: inconclusive; S2 tox: inactive; HepG2 tox-1: -18%; TGFb inhibitor: 7.9µM*; TGFb CAGA inh: 4.1µM*; HepG2 tox-2: inconclusive; TGFb CCL64 inh: inconclusive; COP TGFb inh: 9%

How did Cc1cc(C)c(-c2csc(NC(=O)C3=NN(c4ccccc4)C(=O)CC3)n2)c(C)c1 do in these assays?
HT1080NT lethal: -10%; HT1080 IDH1KD tx: -17%; S2 tox: inconclusive; HepG2 tox-1: -19%; TGFb inhibitor: inconclusive; TGFb CAGA inh: 6.5µM*; HepG2 tox-2: -13%; TGFb CCL64 inh: -1%; COP TGFb inh: -5%

What do the screens show for `O=C(NC(Nc1nc2ccc([N+](=O)[O-])cc2s1)(C(F)(F)F)C(F)(F)F)c1ccccc1Cl`?
ATXN2 expr inh: inconclusive; HT1080NT lethal: 3.3µM*; HT1080 IDH1KD tx: 2.9µM*; S2 tox: inconclusive; HepG2 tox-1: -55%; TGFb inhibitor: 0.45µM*; TGFb CAGA inh: 0.92µM*; HepG2 tox-2: 1µM*; TGFb CCL64 inh: 1.5µM*; COP TGFb inh: 82%

How did CC1CCC(C(C)C)C(OC(=O)CSc2nnc(N)s2)C1 (stereo not given) do in these assays?
ATXN2 expr inh: 2%; HT1080NT lethal: -1%; HT1080 IDH1KD tx: 1%; S2 tox: inactive; HepG2 tox-1: 5%; TGFb inhibitor: 3%

Results for O=C(c1cc(-n2cnnc2)ccc1Cl)N1CCN(c2nc(-c3ccccc3)cs2)CC1 ?
ATXN2 expr inh: inconclusive; HT1080NT lethal: inconclusive; HT1080 IDH1KD tx: inconclusive; S2 tox: inactive; HepG2 tox-1: -5%; TGFb inhibitor: 11µM*; TGFb CAGA inh: 8.2µM*; HepG2 tox-2: -30%; TGFb CCL64 inh: inconclusive; COP TGFb inh: 12%

What do the screens show for `Cc1ccc(NC(=O)CNc2ccc(Cl)c(Cl)c2)cc1S(=O)(=O)N(C)C`?
ATXN2 expr inh: inconclusive; HT1080NT lethal: inconclusive; HT1080 IDH1KD tx: inconclusive; S2 tox: inconclusive; HepG2 tox-1: -25%; TGFb inhibitor: 10µM*; TGFb CAGA inh: 12µM*; HepG2 tox-2: inconclusive; TGFb CCL64 inh: inconclusive; COP TGFb inh: 55%

Results for Cc1ccc(COC(=O)c2nn(C)c(=O)c3ccccc23)cc1 ?
ATXN2 expr inh: -16%; HT1080NT lethal: -16%; HT1080 IDH1KD tx: inconclusive; S2 tox: inactive; HepG2 tox-1: -9%; TGFb inhibitor: inconclusive; TGFb CAGA inh: inconclusive; HepG2 tox-2: 3%; TGFb CCL64 inh: 6%; COP TGFb inh: -8%

What do the screens show for `O=C(NCCc1ccc(Cl)cc1)c1ccc(CS(=O)(=O)Cc2ccc(Cl)cc2)o1`?
HepG2 tox-1: -25%; TGFb inhibitor: -14%

Results for O=C(Nc1ccccc1N1CCCCC1)c1ccc(Cl)c([N+](=O)[O-])c1 ?
ATXN2 expr inh: -21%; HT1080NT lethal: inconclusive; HT1080 IDH1KD tx: inconclusive; S2 tox: inactive; HepG2 tox-1: 0%; TGFb inhibitor: 0%
